The text below walks through data of PubChem BioAssay (NCI).

Several values for one entry are separate records, joined by “and”; a condition that tells them apart may be missing. Equal entries are not always repeated. This is part of a sample that, as a whole, favours compounds with a hit. Of some 83,000 tested, about 20% had one in any assay.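 Method: cells in 96-well plates; compound added at one concentration; 48 h incubation; percent growth measured; values under 10 scored active.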 Activity calls are given as the source filed them.

Some test systems named below: T-47D breast; BT-549 breast; SW-620 colon; MCF7 breast; HCT-116 colon; HCC-2998 colon; KM12 colon.
Holding throughout (assay): NCI-60 one-dose screen, 48 h (100 = growth as untreated, 0 = no growth, -100 = all killed)
The next experiment concerns MDA-MB-435 melanoma. To be noted: 10 µM unless noted.

As for `O=C(Nc1ccccc1)OCC(CN1CCCCC1)OC(=O)Nc1ccccc1` (centres undefined), the growth with T-47D breast (10 µM unless noted) is 71.5% (inactive) and 97% (inactive); with BT-549 breast (10 µM unless noted), 69.7% (inactive) and 102% (inactive); in the experiment with MDA-MB-435 melanoma, 90.3% (inactive) and 97.4% (inactive); in the experiment with SW-620 colon (10 µM unless noted), 104% (inactive) and 96.9% (inactive); in the experiment on MCF7 breast (10 µM unless noted), 72.9% (inactive) and 96% (inactive); in the experiment on HCT-116 colon (10 µM unless noted) it was 69.1% (inactive) and 93.6% (inactive). For the same compound, the growth with HCC-2998 colon (10 µM unless noted) is 94% (inactive) and 98.4% (inactive); with KM12 colon (10 µM unless noted), 93% (inactive) and 101% (inactive).
Regarding `COc1ccc(/C=N/NC(N)=S)cc1`, the growth is 85.6% (inactive) with T-47D breast (10 µM unless noted); 104% (inactive) with BT-549 breast (10 µM unless noted); 100% (inactive) in the experiment with MDA-MB-435 melanoma; 125% (inactive) in the experiment with SW-620 colon (10 µM unless noted); 103% (inactive) in the experiment on MCF7 breast (10 µM unless noted); 89.3% (inactive) in the experiment with HCT-116 colon (10 µM unless noted). Also, the figures for the growth in the experiment on HCC-2998 colon (10 µM unless noted) and in the experiment on KM12 colon (10 µM unless noted) were 90.7% (inactive) and 119% (inactive), respectively.
In the case of `CC(C)(C)C1CCC(=NO)CC1` (centres undefined), the growth is 96.6% (inactive) in the experiment on T-47D breast (10 µM unless noted); 115% (inactive) in the experiment on BT-549 breast (10 µM unless noted); 99.8% (inactive) with MDA-MB-435 melanoma; 106% (inactive) with SW-620 colon (10 µM unless noted); 83.9% (inactive) with MCF7 breast (10 µM unless noted); 96.8% (inactive) in the experiment on HCT-116 colon (10 µM unless noted). Besides, the growth with HCC-2998 colon (10 µM unless noted) was 107% (inactive); in the experiment on KM12 colon (10 µM unless noted) it was 103% (inactive).
For the compound `O=c1[nH]c(=S)[nH]n1C(=S)n1[nH]c(=S)[nH]c1=O`, the growth was 92% (inactive) with T-47D breast (10 µM unless noted); 108% (inactive) with BT-549 breast (10 µM unless noted); 110% (inactive) in the experiment with MDA-MB-435 melanoma; 98.5% (inactive) with SW-620 colon (10 µM unless noted); 91.8% (inactive) in the experiment on MCF7 breast (10 µM unless noted); 102% (inactive) with HCT-116 colon (10 µM unless noted). For the same compound, the growth with HCC-2998 colon (10 µM unless noted) was 99.6% (inactive); in the experiment with KM12 colon (10 µM unless noted), 98.4% (inactive).
As to `S=c1nc[nH]c2nc[nH]c12`, the growth in the experiment with T-47D breast (10 µM unless noted) was 18.6% (inactive); with BT-549 breast (10 µM) it was 62% (inactive); in the experiment on BT-549 breast (50 µM), 64.4% (inactive); in the experiment on SW-620 colon (10 µM), 34.6% (inactive); in the experiment on SW-620 colon (50 µM), 21.5% (inactive); in the experiment with MCF7 breast (10 µM), 10.7% (inactive). Further, the growth in the experiment with MCF7 breast (50 µM) is 6.35% (active); in the experiment with MCF7 breast (750 µM), 4.16% (active) and -35.5% (active); in the experiment with HCT-116 colon (10 µM), 19.2% (inactive); in the experiment with HCT-116 colon (50 µM) it was 28.3% (inactive); with KM12 colon (10 µM), 35.4% (inactive); in the experiment on KM12 colon (50 µM), 14.9% (inactive).
For the compound `Cc1ccc(S(=O)(=O)n2ccnc2)cc1`, the growth is 96.8% (inactive) with T-47D breast (10 µM unless noted); 122% (inactive) in the experiment on BT-549 breast (10 µM unless noted); 108% (inactive) in the experiment on MDA-MB-435 melanoma; 109% (inactive) in the experiment with SW-620 colon (10 µM unless noted); 99% (inactive) in the experiment on MCF7 breast (10 µM unless noted); 98% (inactive) with HCT-116 colon (10 µM unless noted). In addition, the growth is 102% (inactive) in the experiment on HCC-2998 colon (10 µM unless noted) and 95.8% (inactive) in the experiment on KM12 colon (10 µM unless noted).
As for `COc1ccc(S(=O)(=O)c2ccc(F)cc2)cc1`, the growth is 99% (inactive) with T-47D breast (10 µM unless noted); 99% (inactive) in the experiment on BT-549 breast (10 µM unless noted); 122% (inactive) in the experiment on MDA-MB-435 melanoma; 103% (inactive) in the experiment on SW-620 colon (10 µM unless noted); 101% (inactive) in the experiment on MCF7 breast (10 µM unless noted); 102% (inactive) with HCT-116 colon (10 µM unless noted). Moreover, the growth was 111% (inactive) with HCC-2998 colon (10 µM unless noted) and 106% (inactive) in the experiment with KM12 colon (10 µM unless noted).
`Oc1ccc(O)c(-c2ccccc2)c1`: the growth in the experiment with T-47D breast (10 µM unless noted) was 47.1% (inactive); with BT-549 breast (10 µM unless noted) it was 55.3% (inactive); in the experiment on MDA-MB-435 melanoma, 81.8% (inactive); in the experiment on SW-620 colon (10 µM unless noted), 78.7% (inactive); in the experiment with MCF7 breast (10 µM unless noted), 39.5% (inactive); with HCT-116 colon (10 µM unless noted), 47.1% (inactive). For the same compound, the growth in the experiment with HCC-2998 colon (10 µM unless noted) is 65.6% (inactive); in the experiment with KM12 colon (10 µM unless noted), 40.8% (inactive).
As for `COC(=O)CCOc1ccccc1`, the growth is 103% (inactive) in the experiment with T-47D breast (10 µM unless noted); 91.7% (inactive) with BT-549 breast (10 µM unless noted); 109% (inactive) with MDA-MB-435 melanoma; 107% (inactive) in the experiment on SW-620 colon (10 µM unless noted); 89.3% (inactive) in the experiment with MCF7 breast (10 µM unless noted); 103% (inactive) in the experiment with HCT-116 colon (10 µM unless noted). Besides, the growth is 91% (inactive) in the experiment on HCC-2998 colon (10 µM unless noted) and 102% (inactive) in the experiment on KM12 colon (10 µM unless noted).
`NC1=NC(c2ccccc2)N=C(Nc2ccccc2)N1` (centres undefined): the growth is 98.4% (inactive) and 106% (inactive) in the experiment on T-47D breast (10 µM unless noted); 74.5% (inactive) and 83.4% (inactive) in the experiment on BT-549 breast (10 µM unless noted); 18.2% (inactive) and 7.52% (active) with MDA-MB-435 melanoma; 84.4% (inactive) and 94.5% (inactive) in the experiment with SW-620 colon (10 µM unless noted); 13.7% (inactive) and 22% (inactive) in the experiment with MCF7 breast (10 µM unless noted); 59.9% (inactive) and 44.6% (inactive) with HCT-116 colon (10 µM unless noted). Also, the growth is 93.6% (inactive) with HCC-2998 colon (10 µM unless noted); 26.1% (inactive) and 51.7% (inactive) in the experiment with KM12 colon (10 µM unless noted).
Regarding `COC(=O)c1ccccc1Cl`, the growth was 94% (inactive) with T-47D breast (10 µM unless noted); 98.4% (inactive) with BT-549 breast (10 µM unless noted); 103% (inactive) in the experiment with MDA-MB-435 melanoma; 103% (inactive) with SW-620 colon (10 µM unless noted); 99.6% (inactive) in the experiment with MCF7 breast (10 µM unless noted); 100% (inactive) in the experiment on HCT-116 colon (10 µM unless noted). The growth in the experiment on HCC-2998 colon (10 µM unless noted) was 105% (inactive); in the experiment with KM12 colon (10 µM unless noted), 101% (inactive).
Regarding `CS/C(=C\c1ccc(C(=O)c2ccc(C)cc2)n1C)S(C)=O` (centres undefined), the growth in the experiment on T-47D breast (10 µM) is 79.7% (inactive); in the experiment with T-47D breast (100 µM) it was 47.6% (inactive); in the experiment on BT-549 breast (10 µM), 102% (inactive); in the experiment on BT-549 breast (100 µM), 47.4% (inactive); with MCF7 breast (10 µM), 89.6% (inactive); in the experiment with MCF7 breast (100 µM), 70.7% (inactive). For the same compound, the growth in the experiment with HCT-116 colon (10 µM) is 97.1% (inactive); in the experiment with HCT-116 colon (100 µM), 70.9% (inactive); in the experiment on HCC-2998 colon (10 µM), 95.9% (inactive); in the experiment with HCC-2998 colon (100 µM), 87.2% (inactive); with KM12 colon (10 µM), 94.3% (inactive); in the experiment on KM12 colon (100 µM) it was 72.8% (inactive).
